This is part of a sample that, as a whole, favours compounds with a hit. Of some 79,000 tested, about 15% had one in any assay. Calls of active or inactive are those of the source. Cut-off read from the data, not from the text of the source: active = growth inhibition above about 70%; inactive = the rest.
Assays:
[1] = NCI Yeast Anticancer Drug Screen. Data for the rad52 strain (AID 147);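 note: 0% = growth of vehicle-treated control cultures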; settings: S. cerevisiae rad52 mutant growth inhibition, active compounds read high
Method in brief: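 The repair-mutant yeast strain was incubated with compounds, then growth was read and inhibition derived relative to vehicle.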

[2] = NCI Yeast Anticancer Drug Screen. Data for the wt1 strain (AID 149);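 note: 0% = growth of vehicle-treated wt1 cultures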; settings: S. cerevisiae wt1 strain (SPY 50644) growth inhibition, active compounds read high
Method in brief: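 Growth inhibition read against vehicle controls after compound exposure of the wt1 yeast strain.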

[3] = NCI Yeast Anticancer Drug Screen. Data for the rad50EPP+ strain (AID 151);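 note: 0% = growth of vehicle-treated control cultures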; settings: S. cerevisiae rad50 mutant strain, active compounds read high
Method in brief: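 Vehicle-normalised growth inhibition; rad50EPP+ yeast strain, altered in DNA damage repair, compound-treated.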

[4] = NCI Yeast Anticancer Drug Screen. Data for the mgt1 strain (AID 153); settings: S. cerevisiae mgt1 mutant growth inhibition, active compounds read high
Method in brief: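 Vehicle-normalized growth inhibition is determined in mgt1 yeast, a strain selected for a defined alteration in DNA repair or cell cycle control.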

[5] = NCI Yeast Anticancer Drug Screen. Data for the rad50 strain (AID 155);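 note: 0% = growth of vehicle-only cultures of the same strain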; settings: S. cerevisiae rad50 strain growth inhibition, active compounds read high
Method in brief: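 Readout: growth inhibition relative to vehicle-treated cultures. Compound exposure was carried out in a genetically defined yeast strain deficient in DNA damage repair.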

[6] = NCI Yeast Anticancer Drug Screen. Data for the mec2-1 strain (AID 157); settings: S. cerevisiae mec2-1 strain, active compounds read high
Method in brief: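 Mutant yeast (mec2-1) grown with compound; growth inhibition relative to vehicle control reported.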

[7] = NCI Yeast Anticancer Drug Screen. Data for the rad14 strain (AID 159);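 note: 0% = growth of vehicle-treated control cultures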; settings: S. cerevisiae rad14 strain growth inhibition, active compounds read high
Method in brief: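 Growth inhibition vs vehicle controls; genetically altered yeast strain (DNA damage repair defect) treated with test compounds.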

[8] = NCI Yeast Anticancer Drug Screen. Data for the sgs1 mgt1 strain (AID 161);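 note: 0% = growth of cultures given vehicle only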; settings: S. cerevisiae sgs1 mgt1 strain, active compounds read high
Method in brief: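 Yeast cells carrying a defined DNA-repair defect were exposed to test compounds. Growth inhibition was measured relative to vehicle-treated controls.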

[9] = NCI Yeast Anticancer Drug Screen. Data for the CLN2oe strain (AID 163);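 note: 0% = growth of vehicle-only control cultures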; settings: S. cerevisiae CLN2oe strain, active compounds read high
Method in brief: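 Compounds are applied to yeast harbouring a defined cell-cycle control change; reduced growth compared with vehicle-treated controls gives the value.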

[10] = NCI Yeast Anticancer Drug Screen. Data for the cln2 rad14 strain (AID 165);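 note: 0% = growth equal to vehicle treated cultures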; settings: S. cerevisiae cln2 rad14 strain, active compounds read high
Method in brief: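 Readout is yeast growth inhibition versus vehicle-treated controls, using a strain with cln2 and rad14 alterations exposed to compound.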

[11] = NCI Yeast Anticancer Drug Screen. Data for the bub3 strain (AID 167); settings: S. cerevisiae bub3 mutant strain, active compounds read high
Method in brief: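 Readout: yeast growth inhibition, expressed relative to vehicle-only wells. The test organism is a mutant strain from a panel with lesions in DNA repair or checkpoint genes.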

[12] = NCI Yeast Anticancer Drug Screen. Data for the wt2 strain (AID 169);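 note: 0% = growth of vehicle-treated yeast cultures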; settings: S. cerevisiae wt2 strain growth inhibition, active compounds read high
Method in brief: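 Against vehicle-treated controls, the growth of yeast exposed to each compound was compared, and the inhibition was recorded.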

[13] = NCI Yeast Anticancer Drug Screen. Data for the sgs1 strain (AID 173);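 note: 0% = growth of vehicle-only control cultures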; settings: S. cerevisiae sgs1 mutant, active compounds read high
Method in brief: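 Each compound was added to cultures of the altered yeast strain. Growth was recorded, and inhibition was derived by comparison with vehicle controls.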

[14] = NCI Yeast Anticancer Drug Screen. Data for the mlh1 rad18 strain (AID 175); settings: S. cerevisiae mlh1 rad18 strain growth inhibition, active compounds read high
Method in brief: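 Genetically defined yeast (DNA repair-deficient) exposed to compounds; growth inhibition determined relative to vehicle.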

[15] = NCI Yeast Anticancer Drug Screen. Data for the rad18 strain (AID 177); settings: S. cerevisiae rad18 mutant growth inhibition, active compounds read high
Method in brief: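 Vehicle-treated cultures served as the baseline for scoring compound-induced growth inhibition in DNA-repair-mutant yeast.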

[16] = NCI Yeast Anticancer Drug Screen. Data for the mlh1 strain (AID 171);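 note: 0% = growth of vehicle-treated control cultures of the same strain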; settings: S. cerevisiae mlh1 strain growth inhibition, active compounds read high
Method in brief: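 Measured: yeast growth. Reference: vehicle-treated controls. Organism: strain with a defined alteration affecting DNA damage repair or cell cycle control, treated with compound.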

[17] = at 5.0 µM (retest, dose inferred, filed as 0.5)
[18] = at 50.0 µM (retest, dose inferred, filed as 5.0)

Measured: growth inhibition

OC1(c2ccccc2)CCCc2ccc(Cl)cc21 (stereo unspecified)
active: [1]; at 100.0 µM 99% | [2]; at 100.0 µM 98% | [3]; at 100.0 µM 74% | [4]; at 100.0 µM 99% | [5]; at 100.0 µM 99% | [6]; at 100.0 µM 99% | [7]; at 100.0 µM 99% | [9]; at 100.0 µM 99% | [11]; at 100.0 µM 98% | [12]; at 100.0 µM 99% | [13]; at 100.0 µM 99% | [15]; at 100.0 µM 99%
inactive: [1]; at 1.2 µM 1% | [1]; at 3.7 µM 2% | [1]; at 11.0 µM 0% | [1]; at 33.0 µM 42% | [2]; at 1.2 µM -1% | [2]; at 3.7 µM -2% | [2]; at 11.0 µM -8% | [2]; at 33.0 µM -4% | [3]; at 1.2 µM 3% | [3]; at 3.7 µM 7% | [3]; at 11.0 µM 13% | [3]; at 33.0 µM 20% | [4]; at 1.2 µM -10% | [4]; at 3.7 µM -15% | [4]; at 11.0 µM -2% | [4]; at 33.0 µM 5% | [5]; at 1.2 µM -3% | [5]; at 3.7 µM 1% | [5]; [17] 10% | [5]; at 11.0 µM -2% | [5]; at 33.0 µM 50% | [5]; [18] 28% | [5]; at 50.0 µM 57.2% | [6]; at 1.2 µM 2% | [6]; at 3.7 µM 5% | [6]; [17] 1% | [6]; at 11.0 µM 0% | [6]; at 33.0 µM 31% | [6]; [18] 11% | [6]; at 50.0 µM 50.2% | [7]; at 1.2 µM 1% | [7]; at 3.7 µM -1% | [7]; at 11.0 µM -1% | [7]; at 33.0 µM 17% | [8]; [17] -3% | [8]; [18] 4% | [8]; at 50.0 µM 56.2% | [9]; at 1.2 µM 1% | [9]; at 3.7 µM 0% | [9]; at 11.0 µM -17% | [9]; at 33.0 µM 20% | [10]; [17] 3% | [10]; [18] 13% | [10]; at 50.0 µM 11.1% | [11]; at 1.2 µM -2% | [11]; at 3.7 µM -10% | [11]; [17] -3% | [11]; at 11.0 µM -14% | [11]; at 33.0 µM -17% | [11]; [18] -13% | [11]; at 50.0 µM -16.4% | [12]; at 1.2 µM 0% | [12]; at 3.7 µM -2% | [12]; at 11.0 µM -7% | [12]; at 33.0 µM 7% | [13]; at 1.2 µM 0% | [13]; at 3.7 µM 0% | [13]; at 11.0 µM 0% | [13]; at 33.0 µM 33% | [14]; [17] 0% | [14]; [18] 39% | [14]; at 50.0 µM 53.8% | [15]; at 1.2 µM 0% | [15]; at 3.7 µM 4% | [15]; at 11.0 µM 3% | [15]; at 33.0 µM 40%

CN(C)c1ccc2c(SCC(=O)OCC(=O)[C@@]3(O)CC[C@H]4[C@@H]5CCC6=CC(=O)C=C[C@]6(C)[C@H]5C(=O)C[C@@]43C)c3ccc(N(C)C)cc3nc2c1
active: [1]; at 33.0 µM 90% | [1]; at 100.0 µM 92% | [2]; at 33.0 µM 91% | [2]; at 100.0 µM 91% | [3]; at 100.0 µM 83% | [4]; at 33.0 µM 89% | [4]; at 100.0 µM 88% | [5]; at 11.0 µM 71% | [5]; at 33.0 µM 90% | [5]; [18] 89% | [5]; at 100.0 µM 89% | [6]; at 33.0 µM 90% | [6]; [18] 86% | [6]; at 50.0 µM 72.9% | [6]; at 100.0 µM 90% | [7]; at 33.0 µM 90% | [7]; at 100.0 µM 88% | [8]; [18] 92% | [8]; at 50.0 µM 78.7% | [9]; at 33.0 µM 89% | [9]; at 100.0 µM 89% | [10]; [18] 78% | [10]; at 50.0 µM 80.7% | [11]; at 33.0 µM 87% | [11]; [18] 95% | [11]; at 50.0 µM 72.3% | [11]; at 100.0 µM 89% | [12]; at 100.0 µM 83% | [16]; at 33.0 µM 86% | [16]; at 100.0 µM 87% | [14]; [18] 86% | [14]; at 50.0 µM 84.5% | [15]; at 11.0 µM 74% | [15]; at 33.0 µM 90% | [15]; at 100.0 µM 87%
inactive: [1]; at 1.2 µM -7% | [1]; at 3.7 µM -8% | [1]; at 11.0 µM 46% | [2]; at 1.2 µM 16% | [2]; at 3.7 µM -16% | [2]; at 11.0 µM 64% | [3]; at 1.2 µM 1% | [3]; at 3.7 µM 6% | [3]; at 11.0 µM 6% | [3]; at 33.0 µM 63% | [4]; at 1.2 µM -27% | [4]; at 3.7 µM -37% | [4]; at 11.0 µM 69% | [5]; at 1.2 µM -31% | [5]; at 3.7 µM -13% | [5]; [17] 7% | [5]; at 50.0 µM 60.2% | [6]; at 1.2 µM -10% | [6]; at 3.7 µM -5% | [6]; [17] 13% | [6]; at 11.0 µM 55% | [7]; at 1.2 µM -12% | [7]; at 3.7 µM -22% | [7]; at 11.0 µM 66% | [8]; [17] 12% | [9]; at 1.2 µM 9% | [9]; at 3.7 µM 16% | [9]; at 11.0 µM 53% | [10]; [17] 0% | [11]; at 1.2 µM -13% | [11]; at 3.7 µM -4% | [11]; [17] 22% | [11]; at 11.0 µM 55% | [12]; at 1.2 µM -89% | [12]; at 3.7 µM -74% | [12]; at 11.0 µM -15% | [12]; at 33.0 µM 67% | [16]; at 1.2 µM -15% | [16]; at 3.7 µM -30% | [16]; at 11.0 µM 46% | [14]; [17] 50% | [15]; at 1.2 µM -9% | [15]; at 3.7 µM 6%
